Assay [1] concerns Vero E6 infected with SARS-CoV-2. As to the kind of experiment: morphology score (similarity to uninfected cells); higher = more like uninfected cells. To be noted: 24 h.
Assay [2] has the same test system. As to the kind of experiment: SARS-CoV-2 infection rate relative to infected DMSO; higher = more infection, active = 60 or less. As to conditions: 24 h.

Each structure is given as a SMILES string.

This passage reports morphology score and SARS-CoV-2 infection rate results from the supplement of paper PMC13380429.

`O=C(/C=C/c1ccc2ccc(C(F)(F)F)cc2n1)c1ccncc1` (10 µM) gave a morphology score in assay [1] of 0.389. Moreover, the SARS-CoV-2 infection rate in assay [2] is 63.5% (inactive).
In the same order, the values of `Cc1cc2c(C(C)C)c(O)c(O)c(C=O)c2c(O)c1-c1c(C)cc2c(C(C)C)c(O)c(O)c(C=O)c2c1O` [gossypol] (0.833333 µM) are -0.0839 and 104% (inactive).
In the same order, the values of `CC(C)Cc1ccc(C(C)C(=O)O)cc1` (stereo not drawn) [ibuprofen] (10 µM) are 0.0447 and 108% (inactive).
Taken in the same sequence, the figures for `O=C(O)[C@H](O)[C@@H](O)[C@H](O[C@@H]1O[C@H](CO)[C@H](O)[C@H](O)[C@H]1O)[C@H](O)CO` [maltobionic-acid] (10 µM) were 0.138 and 92.5% (inactive).
In turn, `CCCC(=O)OCOC(=O)C1=C(C)NC(C)=C(C(=O)OC)C1c1cccc(Cl)c1Cl` (stereo not drawn) [cleviprex] (10 µM) showed a morphology score in assay [1] of 0.0656. Further, the SARS-CoV-2 infection rate in assay [2] was 102% (inactive).
In the same order, the values of `Cc1cccc(C)c1NC(=O)CN1CCCC1=O` [nefiracetam] (10 µM) are 0.0495 and 113% (inactive).
In the same order, the values of `Cc1c(CN2CCN(C(=O)[C@H](C)O)CC2)sc2c(N3CCOCC3)nc(-c3cnc(N)nc3)nc12` (10 µM) are -0.0562 and 113% (inactive).
Taken in the same sequence, the figures for `COc1cc(C)[nH]c(=O)c1CNC(=O)c1c(C)n([C@H](C)C2CCOCC2)c2ccccc12` (10 µM) were 0.0908 and 96.5% (inactive).
For `O=C(NCCNCC(O)COc1ccc(O)cc1)N1CCOCC1` (stereo not drawn) [xamoterol] (10 µM), the morphology score in assay [1] worked out at 0.0295. Also, the SARS-CoV-2 infection rate in assay [2] is 110% (inactive).
Taken in the same sequence, the figures for `CN(C)C(=O)Nc1cccc(-c2ccc(N(C)C)cc2)c1` [atglistatin] (10 µM) were 0.11 and 98% (inactive).
Turning to `Oc1nc(O)c2nc(O)[nH]c2n1` [uric-acid] (10 µM), the morphology score in assay [1] was -0.0319. Moreover, the SARS-CoV-2 infection rate in assay [2] was 106% (inactive).
`O=C(/C=C/c1ccc(CN(CCO)CCc2c[nH]c3ccccc23)cc1)NO` [dacinostat] (0.833333 µM) returned a morphology score in assay [1] of 0.00104. Also, the SARS-CoV-2 infection rate in assay [2] is 104% (inactive).
Taken in the same sequence, the figures for `O=C(CCCl)NCc1ccccc1` [beclamide] (10 µM) were 0.278 and 97.5% (inactive).
Taken in the same sequence, the figures for `CC(C(=O)O)c1ccc2c(c1)CC(=O)c1ccccc1S2` (stereo not drawn) [zaltoprofen] (10 µM) were 0.241 and 104% (inactive).
With `O=C(O)CCNc1cc(N2CCc3ccccc3CC2)nc(-c2cccnc2)n1` (10 µM), the morphology score in assay [1] worked out at 0.165. The SARS-CoV-2 infection rate in assay [2] is 108% (inactive).
Taken in the same sequence, the figures for `O=C(O)C[C@H]1CC[C@H](c2ccc(-c3ccc(Nc4ccc(C(F)(F)F)nc4)cn3)cc2)CC1` (10 µM) were 0.27 and 73.5% (inactive).
Taken in the same sequence, the figures for `CCCc1ccc(C(=O)O)cc1` [4-propylbenzoic-acid] (10 µM) were 0.187 and 95% (inactive).
In the same order, the values of `Fc1ccc(Cl)cc1-c1nc(Nc2ccncc2)c2nccnc2n1` (10 µM) are 0.0882 and 101% (inactive).
Molecule `NC(=O)c1cnccn1` [pyrazinamide] (10 µM) yielded a morphology score in assay [1] of 0.0672. Also, the SARS-CoV-2 infection rate in assay [2] is 110% (inactive).
Consider `COc1ccc2nc3ccc(Cl)cc3c(SCCCN)c2c1` (10 µM), for which the morphology score in assay [1] is 0.0488. Further, the SARS-CoV-2 infection rate in assay [2] was 91.5% (inactive).
In assay [1], `Cn1cnc(N)c2ncnc1-2` [3-methyladenine] (10 µM) returned a morphology score of 0.258. In addition, in assay [2], the SARS-CoV-2 infection rate is 93% (inactive).
In the same order, the values of `Cc1cc(-c2nc3cc(F)ccc3s2)ccc1NC(=O)[C@@H](N)CCCCN` [phortress] (10 µM) are -0.32 and 120% (inactive).
Taken in the same sequence, the figures for `O=C(COc1ccc(C(=O)c2ccccc2)cc1)NC1CCN(Cc2ccccc2)CC1` [adiporon] (10 µM) were 0.0636 and 106% (inactive).
In assay [1], `CO[C@H]1C[C@@H]2CC[C@@H](C)[C@@](O)(O2)C(=O)C(=O)N2CCCC[C@H]2C(=O)O[C@H]([C@H](C)C[C@@H]2CC[C@@H](O)[C@H](OC)C2)CC(=O)[C@H](C)/C=C(\C)[C@@H](O)[C@@H](OC)C(=O)[C@H](C)C[C@H](C)/C=C/C=C/C=C/1C` [sirolimus] (10 µM) showed a morphology score of -0.126. In addition, in assay [2], the SARS-CoV-2 infection rate is 104% (inactive).
As for `Nc1ncc(Cc2ccc(Br)cc2)s1` (10 µM), the morphology score in assay [1] was found to be 0.13. Further, the SARS-CoV-2 infection rate in assay [2] was 102% (inactive).
For the molecule `Fc1ccc2c(CCNCc3cccc(OCC(F)(F)C(F)F)c3)c[nH]c2c1` [idalopirdine] (10 µM), the morphology score in assay [1] was -0.145. Moreover, the SARS-CoV-2 infection rate in assay [2] is 114% (inactive).
In the same order, the values of `CN1C(C(=O)Nc2ccccn2)=C(O)c2sccc2S1(=O)=O` [tenoxicam] (10 µM) are -0.0614 and 108% (inactive).
In the same order, the values of `CC(=O)N1CCN(C)CC1` [1-acetyl-4-methylpiperazine] (10 µM) are -0.0421 and 102% (inactive).
Taken in the same sequence, the figures for `CNC(=O)N(C)N=O` [nitrosodimethylurea] (10 µM) were 0.0639 and 106% (inactive).
